PubChem BioAssay (NCATS)
Inconclusive results are not listed. A call without a number means that no potency is given here. Activity calls are given as the source filed them. Calls come from the whole dose curve; as a rule, active = well fitted cell-killing curve with a large enough effect; inconclusive = small, poorly fitted or top-dose-only effect, or effect the other way; inactive = no such curve, though single readings can be large or run the other way.

Test: Viability qHTS for spleen associated tyrosine kinase inhibitor (SYKi) drug resistant MV4-11 cells (AID 1963824); note: nearly all actives have a fitted effect of over 35% in size
Conditions: SYKi-resistant MV4-11 viability, CellTiter-Glo, 72 h; series mostly up to 45 µM
Outline: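 SYK inhibitor-resistant MV4-11 AML cells, 500 per well, added to predispensed compounds and incubated 72 hr at 37 C, 5% CO2. Viability measured by CellTiter-Glo luminescence after 10 min at room temperature.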
Potency is the fitted concentration of half-maximal effect.

Structure (SMILES) | Potency
CC(C)[C@@H](C)/C=C/[C@@H](C)[C@H]1CC[C@H]2C3=CC=C4C[C@@H](O)CC[C@]4(C)C3=CC[C@]12C | 11.6 µM (active)
COc1c2c(c(C)c3c1C(=O)OC3)OC1(C)CC(O)C34OC(OC)(CC(OC(C)=O)C3(C)C1C2)OC4(C)C (configuration not stated) | inactive
CC(=O)c1c(OCCN2CCCCC2)c(OCCC(C)c2ccc(F)cc2)c2oc(C)nc2c1C (configuration not stated) | 7.31 µM (active)
C[C@@H]1CN(Cc2ncccn2)C[C@H]1c1nc2c(cnn2C2CCOCC2)c(=O)[nH]1 | inactive
O=C(OC[C@H]1O[C@H](O[C@H]2CO[C@H](CO)[C@@H](O)[C@@H]2O)[C@H](O)[C@@H](O)[C@H]1O)c1ccccc1 | inactive
CC(C)c1ccc2c(c1)C(O)CC1C(C)(C(=O)O)CCCC21C (configuration not stated) | inactive
CC(=O)O[C@H]1C[C@@H](O)C(C)(C)C2C[C@@H](OC(C)=O)[C@@]3(C)C4=CCC(C(CO)CC(O)C5OC5(C)C)[C@]4(C)CCC3[C@]21C (some centres not stated) | inactive
C=C(C)C(=O)O[C@H]1[C@H]2C(=C)C(=O)O[C@@H]2C[C@@H](C)[C@@H]2O[C@@H]2C(=O)[C@](C)(O)[C@@H]1OC(=O)C(=C)C | 1 µM (active)
CCC1=C(C)C(=O)C(C)CC12C(=O)CCC2C(=O)O (configuration not stated) | inactive
CCN1CCN(c2ccc(Nc3ccc(-c4ccc(C(N)=O)cc4)n4ncnc34)cc2)CC1 | 0.651 µM (active)
C=C1C(=O)O[C@@H]2C[C@@]3(C)CCC[C@H](C)C3=C[C@H]12 | 7.31 µM (active)
CCOc1ccc(-c2nc(-c3cccc4c3CCC4NCCO)no2)cc1OCC (configuration not stated) | 13 µM (active)
